Screen size: about 390,000 compounds; about 17,000 (4.4%) were called active. Where a call stands in place of a potency, no number is given. Another 8% or so got no clear call; they are omitted. The sample holds actives, similar compounds and a random draw of the others, so the mix is not that of the screen. Calls come from the whole dose curve; as a rule, active = well fitted inhibition curve with a large enough effect; inconclusive = small, poorly fitted or top-dose-only effect; inactive = no such curve, though single readings can be large or run the other way.
Biological target: Lysine-specific demethylase 4A (Homo sapiens) (UniProt O75164)
Experiment: qHTS Assay for Inhibitors of JMJD2A-Tudor Domain; note: nearly all actives have a fitted effect of over 50% in size
Details: AlphaScreen JMJD2A-Tudor / H3K4me3 peptide binding; series mostly up to 114 µM
Potency is the fitted concentration of half-maximal effect.

Lysine-specific demethylase 4A (Homo sapiens), sequence (O75164 whole entry, looked up, the tested form may be a part): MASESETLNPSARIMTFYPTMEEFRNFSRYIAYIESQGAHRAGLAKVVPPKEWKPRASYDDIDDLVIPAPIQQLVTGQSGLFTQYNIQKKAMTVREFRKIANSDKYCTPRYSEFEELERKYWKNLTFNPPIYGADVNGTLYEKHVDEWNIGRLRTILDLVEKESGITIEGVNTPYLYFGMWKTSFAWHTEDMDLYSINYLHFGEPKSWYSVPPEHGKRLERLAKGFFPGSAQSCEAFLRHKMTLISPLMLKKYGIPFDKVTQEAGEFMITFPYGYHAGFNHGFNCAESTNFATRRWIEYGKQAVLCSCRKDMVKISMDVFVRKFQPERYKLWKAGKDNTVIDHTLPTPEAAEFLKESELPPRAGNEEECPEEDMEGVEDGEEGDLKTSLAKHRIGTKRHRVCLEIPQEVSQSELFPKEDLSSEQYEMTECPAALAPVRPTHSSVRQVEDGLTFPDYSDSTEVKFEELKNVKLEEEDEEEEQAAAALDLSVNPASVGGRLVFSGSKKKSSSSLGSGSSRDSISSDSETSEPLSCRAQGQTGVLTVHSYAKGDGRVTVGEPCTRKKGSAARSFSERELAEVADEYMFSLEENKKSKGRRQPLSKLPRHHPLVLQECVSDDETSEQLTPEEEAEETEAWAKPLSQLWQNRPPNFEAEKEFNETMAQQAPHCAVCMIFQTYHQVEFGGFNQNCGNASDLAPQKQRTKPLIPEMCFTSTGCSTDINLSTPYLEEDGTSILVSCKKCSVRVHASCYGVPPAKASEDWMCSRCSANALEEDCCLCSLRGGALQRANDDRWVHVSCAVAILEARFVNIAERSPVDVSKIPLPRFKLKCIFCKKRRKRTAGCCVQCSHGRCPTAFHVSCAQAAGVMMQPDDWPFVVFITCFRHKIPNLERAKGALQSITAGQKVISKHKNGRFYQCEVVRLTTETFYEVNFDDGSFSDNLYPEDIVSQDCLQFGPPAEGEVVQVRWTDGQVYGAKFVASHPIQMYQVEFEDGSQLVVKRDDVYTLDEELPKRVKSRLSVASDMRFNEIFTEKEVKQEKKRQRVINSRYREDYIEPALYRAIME

Row | Compound | Potency
1 | COc1ccc(-c2cc(C(=O)Nc3sc4c(c3C(N)=O)CCCC4)no2)cc1 | inactive
2 | CC[C@@H](C)[C@@H](C(=O)N1CCN(C(=O)OC(C)(C)C)CC1)n1cc(CCC(=O)O)nn1 | inactive
3 | Cc1ccccc1Cn1nc(C)c(NC(=O)c2cc(-c3ccc(F)cc3)on2)c1C | inactive
4 | COc1ccc(-c2cc(C(F)(F)F)n3nc(-c4ccccc4)cc3n2)cc1OC | inactive
5 | COc1ccc(N2CCN(C(=O)c3c(C)oc4nc(C)nc(N5CCCC5)c34)CC2)cc1 | inactive
6 | Cc1ccc2nc(N3CCN(c4cccc(Cl)c4)CC3)c3nnnn3c2c1 | inactive
7 | CCCCc1nc2ccccc2c(NC(=O)CN2CCN(C)CC2)c1CCC | 0.708 µM (active)
8 | Cc1ccc(OCCCC(=O)Nc2ccc(N3CCOCC3)cc2)cc1 | inactive
9 | CCOC(=O)c1nc(-c2ccc3c(c2)OCO3)[nH]c1C | inactive
10 | O=C(CSc1nc(-c2ccccc2)cs1)Nc1cccc([N+](=O)[O-])c1 | inactive
11 | S=c1[nH]nc(COc2ccccc2)n1-c1ccccc1 | 12.6 µM (active)
12 | CC(C)Cn1c(C2CC(=O)N(c3ccccc3Cl)C2)nc2ccccc21 (configuration not stated) | inactive
13 | COc1ccc2oc(=O)cc(CN3CCOCC3)c2c1 | inactive
14 | COc1ccccc1NC(=O)Cn1cnc2ccc(S(=O)(=O)N3CCC(C)CC3)cc2c1=O | inactive
15 | Cc1ccc(CNC(=O)CCNS(=O)(=O)c2ccc3c(c2)oc(=O)n3C)cc1 | inactive
16 | CSCCC(NC(=O)c1ccc(=O)n(C)n1)c1nc2ccccc2[nH]1 (configuration not stated) | 89.1 µM (active)
17 | Cc1nc2nc(NCc3cccc(Br)c3)[nH]n2c(=O)c1Cc1ccccc1 | inactive
18 | CN(C)/C=C/C(=O)c1ccccc1F | inactive
19 | COc1cc(C)ccc1OCCSc1nc2ccc(NC(=O)c3ccc(C)cc3)cc2s1 | inactive
20 | CCCCCCSc1ccc([C@@H]2[C@H]3C(=O)N(CC)C(=O)[C@H]3[C@]3(C(=O)OC)CCCCN23)cc1 | inactive
21 | CCN(C(=O)Cn1cnc2sc(C)c(S(=O)(=O)N3CCN(c4ncccn4)CC3)c2c1=O)c1ccccc1F | inactive

Row | Compound | Potency
22 | COC(=O)c1ccccc1NC(=O)Cn1c(=O)cc(C)c2c(C)nn(-c3cccc(Cl)c3C)c21 | inactive
23 | CC(C)c1ccc(NC(=O)c2cc(S(=O)(=O)N3CCc4ccccc4C3)ccc2F)cc1 | inactive
24 | COc1ccc(CCNc2ncnc3c2cnn3-c2ccc(C)cc2)cc1 | inactive
25 | Cc1cc(C)c(-c2n[nH]c3c2C(c2ccccc2F)N(CCO)C3=O)c(O)c1 (configuration not stated) | inactive
26 | Cc1ccc2c(=O)c(C(=O)c3ccc(F)cc3)cn(CC(=O)NC3CCCCC3)c2n1 | inactive
27 | CCOC(=O)c1ccc(NC(=O)CCS(=O)(=O)c2ccc3c(c2)oc(=O)n3C)cc1 | inactive
28 | Cc1cc(C)c(NC(=O)c2cc3sc(Cl)cc3n2C)c(C)c1 | inactive
29 | COCCCNC(=O)c1ccc(NC(=O)c2nsc3ccccc23)cc1 | inactive
30 | O=C(Cn1nc(CNc2ccc(Cl)cc2)[n+]2c1CCCCC2)c1ccc(Cl)cc1 | 44.7 µM (active)
31 | CC(=O)NC1CCN(CC(=O)Nc2nccs2)CC1 | 31.6 µM (active)
32 | CCN(c1ccc(Cl)cc1)S(=O)(=O)c1nnc(NC(=O)c2ccco2)s1 | inactive
33 | CCn1cc2nc(SCc3ccccc3Cl)n(CCc3ccccc3)c(=O)c2n1 | inactive
34 | Cc1ccc(-c2cc(C(F)(F)F)c(C#N)c(SCC(=O)Nc3ccccc3)n2)cc1 | inactive
35 | O=C(NCc1cccnc1)C(=O)NCC(c1cccnc1)N1CCN(c2ccccc2)CC1 (configuration not stated) | inactive
36 | COc1cc(NC(=O)c2cc(C3CC3)nc3c2c(C)nn3-c2ccccc2)cc(OC)c1 | inactive
37 | COc1ccccc1CN1CCN(Cc2cc(OC)c(OC)cc2OC)CC1 | 7.08 µM (active)
38 | CSc1nc(C)cc(SC(C(C)=O)C(=O)Nc2ccccc2)n1 (configuration not stated) | 56.2 µM (active)
39 | CCOc1ccc(NC(=O)C(=O)NCCc2csc3nc(-c4ccccc4F)nn23)cc1 | inactive
40 | O=C(NC1=CC(=O)c2ccccc2C1=O)c1ccccc1 | 20 µM (active)
41 | CCS(=O)(=O)c1nc(S(=O)(=O)c2ccc(C)cc2)c(NCc2ccc(Cl)cc2)s1 | inactive
42 | COc1ccccc1C(=O)N1CCN=C1SCc1cccnc1 | inactive

Row | Compound | Potency
43 | CCc1ccc(NC(=O)CN2CCSc3ccc(S(=O)(=O)N4CCCC4)cc32)cc1 | inactive
44 | Cc1cc(C)c(NC(=O)CCc2c(C)nc3c(c(C)nn3C(C)(C)C)c2C)c(C)c1 | inactive
45 | COc1ccc(-c2cccc(NS(=O)(=O)c3cc(C)c(OC)c(C)c3C)c2)nn1 | inactive
46 | O=C1CN(C(=O)Nc2ccccc2C(F)(F)F)C(c2ccccc2)c2c(sc3c2CCCC3)N1 (configuration not stated) | inactive
47 | Cc1nn(CC(=O)O)c(=O)c2cc3cc(F)ccc3n12 | inactive
48 | O=C(NCc1ccccc1)C(=O)NCC(c1ccco1)S(=O)(=O)c1ccc(Cl)cc1 (configuration not stated) | inactive
49 | Cc1cccc(N(C)C(=O)CS(=O)(=O)c2cccc3nsnc23)c1 | inactive
50 | O=C(CCn1c(=S)[nH]c2ccccc2c1=O)NCCCN1CCCC1=O | 17.8 µM (active)
51 | CCc1nc2ccc(C(=O)N3CCN(c4cc(Cl)ccc4C)CC3)cc2nc1CC | inactive
52 | S=c1[nH]ccn1-c1ccc(Cl)cc1 | 10 µM (active)
53 | CCOc1cc(CNC(=O)c2sc3ncnc(N(C)C4CCCCC4)c3c2C)ccc1OC | inactive
54 | COC(=O)c1nc(NC(=O)c2ccccc2)n[nH]1 | inactive
55 | O=C(CNC(=O)c1ccc2ccccc2c1)Nc1ncccc1O | 79.4 µM (active)
56 | Oc1cc2c(cc1O)CN(C(=S)NCCc1ccc(Cl)cc1)CCC2 | 44.7 µM (active)
57 | NS(=O)(=O)c1ccc(NC(=O)CSc2nnc3c(n2)[nH]c2ccccc23)cc1 | inactive
58 | O=C(c1ccc(F)cc1)N1CCC(n2nnc3ccccc32)CC1 | inactive
59 | CCn1cc(C(=O)OCC(=O)Nc2cc(C)cc(C)c2)c(=O)c2ccc(C)nc21 | inactive
60 | CCOc1ccccc1N(C)C(=O)c1cc2c(s1)-c1ccccc1OC2 | inactive
61 | CC(C)c1ccc(C2C(C#N)=C(N)Oc3c2oc(CO)cc3=O)cc1 (configuration not stated) | inactive
62 | COC(=O)c1c(NC(=O)c2cc(=O)c3c(C)cc(C)cc3o2)sc2c1CCCC2 | inactive
